High-throughput results as filed in PubChem BioAssay.
BRCA1 expr up: increases BRCA1 expression. MCF7-BRCA1-FFLuc reporter, luminescence, 48 h; response scale: scaled: vehicle 0%, 10 µM genistein 100%. Potency, µM (series often up to 46.1 µM), for inactives: at the highest dose activation, hits mostly activators. 1.1% of 380,000 active; further: potency means the concentration at half of the fitted maximal effect; nearly all actives have a fitted effect of over 80% in size
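Using MCF7 cells harboring a BRCA1 firefly luciferase reporter, plated 2 h before compound pinning, the screen measured luminescence after 48 h incubation. Responses were normalized to DMSO and 10 microM genistein, then fitted for concentration-effect.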
IL2 activator: activates IL-2 in a cell-based reporter assay; IL-2 activation reporter assay, cell-based qHTS; stimulated with anti-CD3/CD4/CD28 beads; in transgenic mouse T cells; activation, % (series mostly up to about 46 µM); 0.065% of 360,000 active; AID 652025; in the data active means activation above about 50%; inconclusive means mostly about 30% to 49%; further: 0% is about no effect
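Unstimulated transgenic mouse T cells preincubated 60 min with compound, then stimulated with anti-CD3/anti-CD4-coated beads plus anti-CD28 for 18 h at 37 degrees C. IL-2 response read as EGFP and DsRed fluorescence by plate cytometry.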
Nrf2 inh: inhibitors of Nrf2 signaling | Potency, µM (series often up to 46 µM), without a hit: at the highest dose activity change, negative = inhibition, usual class: inhibitors | 2.1% of 360,000 active | AID 504444 | A549 ARE-Fluc reporter, luciferase luminescence, 18-24 h; further: potency means the concentration at half of the fitted maximal effect; on the % scale 0 is the no-effect control and ±100 the full control effect; nearly all actives have a fitted effect of over 60% in size
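Reporter: ARE-Fluc in A549. Exposure: 18-24 h, 37 °C, 5% CO2, 5% FBS OPTI-MEM. Readouts: fluorescent cytotoxicity (CellTiter-Fluor), then luminescent Nrf2 signal after BugLite.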
p53 reactivator: restores transcriptional activity of mutant p53. H1299 p53-A138V BP100-luciferase reporter, luminescence, 24 h. AID 504706. Potency, µM (series often up to 92.2 µM), inactives show at the top dose activity change, positive = activation, usual class: activators. 0.063% of 320,000 active; further: potency means the concentration at half of the fitted maximal effect; % of control where 0% means no effect; nearly all actives have a fitted effect of over 45% in size
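p53-null H1299 cells stably carrying temperature-sensitive p53-A138V and a BP100-luciferase reporter were pinned with compounds (4-point, 1:5 series) and held 24 hrs at 37 deg C. Luminescence was read 10 min after detection reagent.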
Nrf2 ARE act: activates Nrf2 signaling; Potency, µM (top dose mostly 46.1 µM), for inactives: at the top dose activation, most hits filed as activators; 0.31% of 410,000 active; AID 624171; AREc32 ARE-luciferase reporter (MCF7-derived line), luminescence, 24 h; further: potency means the concentration at half of the fitted maximal effect; % of control where 0% means no effect; nearly all actives have a fitted effect of over 65% in size
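Luciferase luminescence (Steady-Glo, 30 min at room temperature) served as the read-out of ARE activation in AREc32 cells treated with compounds for 24 hr at 37 deg C.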
A549 viability: counter-screen for Nrf2 inhibitors: cytotoxicity in A549 cells | 0.16% of 390,000 active | Potency, µM (titrated, usually from 46 µM), without a hit: at the highest dose activity change, negative = cytotoxicity, most hits filed as inhibitors | AID 504648 | A549 ARE-Fluc cells, CellTiter-Fluor viability, 18-24 h; further: potency means the concentration at half of the fitted maximal effect; on the % scale 0 is the no-effect control and ±100 the full control effect
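Cytotoxicity counterscreen: CellTiter-Fluor fluorescence was measured in A549 ARE_Fluc cells after 18-24 h of compound exposure in a concentration series. The subsequent BugLite luminescent read reports ARE-luciferase activity.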
Starred values were filed as active, the others as inactive; [ ] = another dose, or the depositor's remark. Most compounds without a hit are left out; they make up all but 3.2% or so of the library. Unless noted, the call rests on the fitted dose curve; in most records, active means well fitted curve in the direction sought with a large enough effect; inconclusive means small, poorly fitted or top-dose-only effect, or another doubt; inactive means no such curve, though single readings can be large; an effect the other way counts as inactive or inconclusive.

How did Cc1ccc2nc(-c3ccncc3)[nH]c2c1 do in these assays?
BRCA1 expr up: 2.82µM*; IL2 activator: -0.2; Nrf2 inh: inconclusive; p53 reactivator: 17.5%; Nrf2 ARE act: 2.3%; A549 viability: -3.2%

Results for CCCCCCCCCCCCCCCC[N+](C)(C)CCN(Cc1ccc(OC)cc1)c1ncccn1 ?
BRCA1 expr up: -49.7%; IL2 activator: -0.5; Nrf2 inh: 20.6µM*; p53 reactivator: -16.9%; Nrf2 ARE act: -3.0%; A549 viability: inconclusive

What do the screens show for `Cc1cc(C)nc(NS(=O)(=O)c2ccc(NC(=O)c3ccccc3O)cc2)n1`?
BRCA1 expr up: 1.9%; Nrf2 inh: 16.0%; Nrf2 ARE act: 0.0%; A549 viability: 1.0%

How did CN(C)c1ccc(C=Nc2ccc(/C=C3\C=Cc4ccccc43)cc2)cc1 do in these assays?
BRCA1 expr up: 6.1%

How did CC1CCN(S(=O)(=O)c2cc(C(=O)N3CCN(c4ncccn4)CC3)ccc2Br)CC1 do in these assays?
BRCA1 expr up: -50.8%; IL2 activator: 0.6; Nrf2 inh: 23.1µM*; p53 reactivator: -5.8%; Nrf2 ARE act: 0.0%; A549 viability: 0.5%

Results for Cc1ccccc1C(=O)Nc1ccc(C(=O)OCc2cc(=O)n3c4c(sc3n2)CCCC4)cc1 ?
Nrf2 ARE act: -1.7%; A549 viability: 1.3%

What do the screens show for `CCOC(=O)c1cnc(SCc2ccc(C)cc2)nc1N`?
BRCA1 expr up: 7.08µM*; IL2 activator: -2.1; Nrf2 inh: 16.4%; p53 reactivator: inconclusive; Nrf2 ARE act: 4.0%; A549 viability: -1.7%

How did CCNc1nc2c(c(=O)n(C)c(=O)n2C)n1Cc1ccc(Cl)cc1 do in these assays?
BRCA1 expr up: 0.0%; IL2 activator: -2.8; Nrf2 inh: 9.2µM*; p53 reactivator: 8.4%; Nrf2 ARE act: -0.2%; A549 viability: -5.3%

How did CCOC(=O)COn1c(-c2cccc(Cl)c2)nc2ccc([N+](=O)[O-])cc21 do in these assays?
BRCA1 expr up: 7.08µM*; IL2 activator: -2.6; Nrf2 inh: 4.6%; p53 reactivator: inconclusive; Nrf2 ARE act: 0.2%; A549 viability: 0.9%

What do the screens show for `COC(=O)c1cc(OC)c(OC)cc1NC(=O)c1ccc2c(c1)CCN2S(C)(=O)=O`?
Nrf2 inh: 20.5%; Nrf2 ARE act: 2.1%; A549 viability: 5.1%

Results for O=C(CCS(=O)(=O)c1nc(-c2ccc3c(c2)OCO3)cc(C(F)(F)F)n1)Nc1ccc(F)c(Cl)c1 ?
Nrf2 inh: -1.4%[9.27 µM]; Nrf2 ARE act: -4.6%; A549 viability: 0.8%

How did COC(=O)c1ccc(NC(=O)c2ccc3nccnc3c2)cc1 do in these assays?
BRCA1 expr up: 23.9%; IL2 activator: 0.4; Nrf2 inh: 14.4%; p53 reactivator: 15.5%; Nrf2 ARE act: 0.7%; A549 viability: 0.8%

Results for COc1ccc(NC(=O)Nc2ccccn2)cc1OC ?
BRCA1 expr up: 12.6µM*; IL2 activator: -0.5; Nrf2 inh: -11.7%; p53 reactivator: 11.9%; Nrf2 ARE act: 6.9%; A549 viability: 0.3%

Results for COc1ccccc1C(=O)NC(=S)Nc1ccc(N2CCN(C(=O)c3ccco3)CC2)cc1 ?
BRCA1 expr up: -1.7%; IL2 activator: -4.1; Nrf2 inh: 20.6µM*; p53 reactivator: -4.8%; Nrf2 ARE act: -0.8%; A549 viability: -17.0%

Results for Cc1ccc(C2CCN(C(=O)Nc3ccccc3)C2)cc1 (centres undefined) ?
BRCA1 expr up: 5.01µM*; IL2 activator: 0.5; Nrf2 inh: 0.0%; p53 reactivator: inconclusive; Nrf2 ARE act: -0.4%; A549 viability: -2.5%

How did COC(=O)C1CCN(CC(=O)Nc2ccc3c(c2)OCCO3)CC1 do in these assays?
BRCA1 expr up: 35.6%; IL2 activator: -0.2; Nrf2 inh: 13.8%; p53 reactivator: 17.0%; Nrf2 ARE act: -0.6%; A549 viability: 3.1%

Results for O=[N+]([O-])c1cc([N+](=O)[O-])c2c(=Nc3ccccc3)n(-c3ccccc3)n(O)c2c1 ?
BRCA1 expr up: -74.6%; IL2 activator: -0.6; Nrf2 inh: -10.9%; p53 reactivator: 7.5%; Nrf2 ARE act: 14.1µM*; A549 viability: -22.4%

Results for COc1cccc(C2c3c(ncn(-c4ccc(NC(C)=O)cc4)c3=N)Oc3ccc4ccccc4c32)c1 (centres undefined) ?
Nrf2 inh: 6.1%; A549 viability: -6.1%

How did O=C(c1cc2ccccc2o1)N1CCCCCC1 do in these assays?
BRCA1 expr up: 8.91µM*; IL2 activator: -3.6; Nrf2 inh: 14.0%; p53 reactivator: inconclusive; Nrf2 ARE act: 3.0%; A549 viability: -16.1%

Results for CCOC(=O)c1c(NC(=O)c2cc(=O)c3cc(C)cc(C)c3o2)sc(C)c1C ?
Nrf2 inh: -4.5%; Nrf2 ARE act: 0.0%; A549 viability: 1.9%

How did CCNCc1ccc(OCc2cccs2)c(OCC)c1 do in these assays?
BRCA1 expr up: -19.9%; IL2 activator: -2.2; Nrf2 inh: 3.6%; p53 reactivator: 0.8%; Nrf2 ARE act: 4.7%; A549 viability: 32.2%

How did CCc1cccc(NC(=O)C2CCC(CNS(=O)(=O)c3ccc4c(c3)CCCC(=O)N4)CC2)c1 (centres undefined) do in these assays?
BRCA1 expr up: -15.4%; Nrf2 inh: 13µM*; Nrf2 ARE act: 9.9%; A549 viability: -0.1%

What do the screens show for `CC(=O)Nc1cccc(NC(=O)CSc2ncc(-c3ccc(Cl)cc3)n2Cc2ccco2)c1`?
BRCA1 expr up: -55.1%; IL2 activator: -0.8; Nrf2 inh: 18.4µM*; p53 reactivator: -0.1%; Nrf2 ARE act: -0.9%; A549 viability: -25.7%

How did Cc1cccc(N2CCN(CC(=O)Nc3ccc(S(=O)(=O)N4CCOCC4)cc3)CC2)c1C do in these assays?
BRCA1 expr up: -9.2%; IL2 activator: -2.8; Nrf2 inh: 16.4µM*; p53 reactivator: -2.2%; Nrf2 ARE act: 0.5%; A549 viability: -14.4%

What do the screens show for `COc1ccc2c(Cl)c(C(=O)NN)sc2c1`?
BRCA1 expr up: -15.2%; IL2 activator: -0.7; Nrf2 inh: 14.6µM*; p53 reactivator: inconclusive; Nrf2 ARE act: -0.6%; A549 viability: -3.4%

What do the screens show for `CCOC(=O)C1CCCN(S(=O)(=O)c2ccc3c(c2)CCN3C(=O)CC)C1` (centres undefined)?
BRCA1 expr up: 22.6%; Nrf2 inh: 9.2µM*; Nrf2 ARE act: 0.1%; A549 viability: -0.4%

Results for Cc1ccccc1Cn1cc(NC(=O)c2noc3c2CC(C(C)(C)C)CC3)cn1 (centres undefined) ?
BRCA1 expr up: -16.3%; IL2 activator: -2.4; Nrf2 inh: inconclusive; p53 reactivator: 0.0%; Nrf2 ARE act: -0.6%; A549 viability: inconclusive

How did Cc1ccccc1NC(=O)Nc1ccccn1 do in these assays?
BRCA1 expr up: 0.0%; IL2 activator: 0.0; Nrf2 inh: inconclusive; Nrf2 ARE act: 28.6%; A549 viability: -5.6%
